The nature of this experiment: growth rescue of sdo1-depleted yeast, primary screen, S. cerevisiae, bone marrow failure model (AID 817).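 Further: z-score against mean and SD of all compound wells on the same plate.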 As to conditions: S. cerevisiae sdo1-depleted JHY4D growth rescue, at 10 µM, stronger effect = higher value, pdr5 snq2 efflux-pump mutant strain.
[1] abbreviates: OD600, measured here: growth rescue at 24 h.

The campaign covered roughly 140,000 compounds. About 300 (0.21%) were called active.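 How the source made its calls: active means z-score above 3 at both the 24 hr and the 30 hr optical density reads; inactive means the rest, inconclusive results apart.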 This excerpt belongs to a sample that is enriched for actives.

With `CC(=O)NS(=O)(=O)c1ccc(NC(=O)C2C3C=CC(C3)C2C(=O)O)cc1` (stereo not drawn), the z-score (OD600 30 h) was -0.71 (inactive) and the z-score under setting [1] was -0.47.
Take `O=C(NC(=S)NC1CCSC1=O)c1ccccc1F` (stereo not drawn): the z-score reads like this: (OD600 30 h) 1.34 (inactive); under setting [1], 0.37.
On the same counts, the results for `Cc1ccc(/C=N/NC(=O)CNC(=O)COc2ccccc2)o1` are 1.11 (inactive) and 1.1.
For `CN(C)/C(=N\OC(=O)c1ccccc1)c1nonc1N`, the z-score reads like this: (OD600 30 h) -0.17 (inactive); under setting [1], 0.24.
Turning to `Cc1cccc(C(=O)c2cccc(C)c2)c1`, the z-score (OD600 30 h) is -0.29 (inactive) and the z-score under setting [1] turned out to be -0.6.
On the same counts, the results for `Cc1ccc(C(=O)c2ccc(N3CCN(C)CC3)c([N+](=O)[O-])c2)cc1` are 1.82 (inactive) and 1.21.
Taken in the same sequence, the figures for `Cc1ccc(-c2nnc(SCC(=O)N/N=C/c3cccs3)n2-c2ccc(C)cc2)cc1` were 0.44 (inactive) and 0.52.
As for `COc1cc(OC)nc(S(C)(=O)=O)n1`, the z-score runs as follows: (OD600 30 h) 3.91 (active); under setting [1], 4.26.
On the same counts, the results for `COC(=O)Cc1ccc(OCC(=O)Nc2ccc(OC(F)(F)F)cc2)cc1` are 0.38 (inactive) and 0.19.
Taken in the same sequence, the figures for `O=C(/C=C/c1ccccc1[N+](=O)[O-])NCC1CCCO1` (stereo not drawn) were 1.67 (inactive) and 2.05.
Taken in the same sequence, the figures for `CC(C)CC(CO)N1CCN(C(=O)c2ccc(Cl)cc2Cl)CCC1=O` (stereo not drawn) were 0.36 (inactive) and -0.56.
Turning to `CCOC(=O)C1CCN(C(=O)c2ccccc2N(C)S(=O)(=O)c2ccccc2)CC1`, the z-score is, setting by setting: (OD600 30 h) 0.01 (inactive); under setting [1], -0.21.
As for `O=c1[nH]c2ccccc2s1`, the z-score by setting is: (OD600 30 h) 0.98 (inactive); under setting [1], 1.68.
Taken in the same sequence, the figures for `CCCCC(NS(=O)(=O)c1ccc(C)cc1)C(=O)Oc1ccc2c3c(c(=O)oc2c1)CCC3` (stereo not drawn) were 3.73 (inactive) and 0.78.
On the same counts, the results for `O=C(Cc1cccc2ccccc12)NCCC1=CCCCC1` are -0.77 (inactive) and -0.75.
Taken in the same sequence, the figures for `FC(F)(F)c1cccc(N/N=C/c2ccccc2)c1` were -1.78 (inactive) and -1.53.
Regarding `O=C(COC(=O)c1cc(=O)[nH]c2ccccc12)Nc1nc(-c2cccc(Br)c2)cs1`, the z-score by setting is: (OD600 30 h) -0.47 (inactive); under setting [1], -0.07.
As to `Cc1cc(Cl)ccc1OCCCC(=O)NCc1ccncc1`, the z-score by setting is: (OD600 30 h) -0.45 (inactive); under setting [1], -0.98.
On the same counts, the results for `CCN(CC)c1ccc(C(=O)N/N=C(\C)c2cccc(OC)c2)cc1` are 0.86 (inactive) and 0.18.
Taken in the same sequence, the figures for `C[C@@H]1NC(=O)c2cc([N+](=O)[O-])cc(F)c2NCCC[C@@H](C(N)=O)NC(=O)[C@H](CC(N)=O)NC1=O` were 0.86 (inactive) and 0.49.
Taken in the same sequence, the figures for `COc1ccc2c(CN3CCN(S(=O)(=O)c4cccs4)CC3)cc(=O)oc2c1` were -1.29 (inactive) and -1.27.
Turning to `CCN(CC)S(=O)(=O)c1cc([N+](=O)[O-])ccc1N=Nc1c(O)n(C)c2ccccc12`, the z-score is, setting by setting: (OD600 30 h) -0.62 (inactive); under setting [1], 0.64.
For `COc1cccc(NC(=O)C(Sc2nc3ccccc3c(=O)n2CC(C)C)c2ccccc2)c1` (stereo not drawn), the z-score reads like this: (OD600 30 h) -1.02 (inactive); under setting [1], -0.31.
On the same counts, the results for `CCOC(=O)c1c(NC(=S)Nc2ccccc2C)sc2c1CCC2` are -0.66 (inactive) and 0.75.
Turning to `COc1cccc(NC(=O)CN(C)S(=O)(=O)c2ccc(C)cc2)c1`, the z-score reads like this: (OD600 30 h) -1.24 (inactive); under setting [1], -0.78.
Taken in the same sequence, the figures for `COc1ccc(-c2nnco2)cc1OC` were 12.4 (active) and 7.83.
On the same counts, the results for `CCc1cccc(CC)c1NC(=S)NCc1ccc2[nH]c(C)cc2c1` are -0.04 (inactive) and 0.97.
For `COc1cc(/C=C/CO)cc(OC)c1O[C@@H]1O[C@H](CO)[C@@H](O)[C@H](O)[C@H]1O`, the z-score (OD600 30 h) is 0.24 (inactive) and the z-score under setting [1] came out at 0.99.
On the same counts, the results for `CC(C)CCNC(=O)c1cccnc1Sc1ccccc1` are 0.7 (inactive) and 0.32.
On to `Cc1cccc(N=C2NN=C(c3c[nH]c4ccccc34)CS2)c1`, for which the z-score is, setting by setting: (OD600 30 h) -1 (inactive); under setting [1], -0.78.
Taken in the same sequence, the figures for `CS(=O)(=O)Nc1ccc(C(=O)N2CCCC2)cc1` were 8.85 (active) and 8.64.
As for `O=C(COC(=O)/C=C/c1nc2ccccc2s1)Nc1ccccc1Oc1ccccc1`, the z-score reads like this: (OD600 30 h) -0.21 (inactive); under setting [1], 0.04.
On the same counts, the results for `COCCOC(=O)c1c(C)oc2cc(Br)c(OCC(N)=O)cc12` are 0.6 (inactive) and 0.18.
On the same counts, the results for `COc1ccc(/C=C/C(=O)OCC(=O)NCc2cccs2)cc1OC` are 1.04 (inactive) and 0.67.
Taken in the same sequence, the figures for `CCOC(=O)C1=C(C)Nc2nc3ccccc3n2C1c1cccs1` (stereo not drawn) were -0.33 (inactive) and 0.25.
Consider `CCOc1ccc(C(=O)NC(=S)Nc2ccc(NC(=O)C(C)C)cc2)cc1[N+](=O)[O-]`, for which the z-score is, setting by setting: (OD600 30 h) -0.64 (inactive); under setting [1], 0.38.
As to `O=C(/C=C/c1ccc(F)cc1)Nc1cccc(S(=O)(=O)Nc2cccc(C(F)(F)F)c2)c1`, the z-score runs as follows: (OD600 30 h) -0.39 (inactive); under setting [1], -0.2.
With `COc1ccc(CC(=O)Nc2cc(S(=O)(=O)N3CCCCC3)ccc2N2CCN(C)CC2)cc1`, the z-score by setting is: (OD600 30 h) 0.01 (inactive); under setting [1], -0.4.
Taken in the same sequence, the figures for `O=C(/C=C/c1cccc([N+](=O)[O-])c1)NCCSCc1ccco1` were -0.03 (inactive) and -0.07.
Take `CC(=O)c1cc(-c2ccccc2)n(CCC(=O)NC2CCCCCC2)c1C`: the z-score (OD600 30 h) was -1.63 (inactive) and the z-score under setting [1] is -1.27.
On the same counts, the results for `S=C(NCCc1ccccc1)NCc1ccccc1Cl` are -1.82 (inactive) and -1.22.
On the same counts, the results for `COc1ccccc1OCc1ccc(C(=O)N2CCN(C)CC2)o1` are 0.86 (inactive) and 0.24.
On the same counts, the results for `COc1ccc(C(C[N+](=O)[O-])n2nc(C)cc2C)cc1` (stereo not drawn) are -2.03 (inactive) and -0.33.
As to `c1cncc(-c2nnc3n2C2(CCCCC2)Cc2ccccc2-3)c1`, the z-score is, setting by setting: (OD600 30 h) -0.05 (inactive); under setting [1], -0.69.
On the same counts, the results for `Cc1nnnn1/C(=C\c1ccccc1)C(=O)OCC(=O)N1CC2(C)CC1CC(C)(C)C2` (stereo not drawn) are -1.27 (inactive) and -0.83.
For the compound `Cn1cccc1/C=C1\SC(=S)N(NC(=O)c2ccc(Cl)cc2)C1=O`, the z-score runs as follows: (OD600 30 h) -1.05 (inactive); under setting [1], -0.65.
On to `Cc1ccn(-c2cccc(-n3ccc(C)n3)n2)n1`, for which the z-score was -0.06 (inactive) (OD600 30 h) and -0.3 under setting [1].
On the same counts, the results for `CCC1CCCCN1C(=S)Nc1ccc(C(C)=O)cc1` (stereo not drawn) are -0.29 (inactive) and -0.44.
Taken in the same sequence, the figures for `O=C(CSc1ccc(C(F)(F)F)cc1[N+](=O)[O-])NCCOc1ccccc1` were -0.75 (inactive) and -0.39.
On the same counts, the results for `C=CCNC(=O)c1ccccc1NC(=O)c1ccc(Cl)c(S(=O)(=O)Nc2cccc(C)c2C)c1` are -0.47 (inactive) and 0.23.
Consider `CC1CCCC(NC(=O)COC(=O)[C@@H]2CC(O)CN2S(=O)(=O)c2ccc3c(c2)OCCO3)C1C` (stereo partly drawn), for which the z-score by setting is: (OD600 30 h) 1.03 (inactive); under setting [1], 1.42.
On the same counts, the results for `O=C(N/N=C/c1ccc2c(c1)OCO2)c1ccc(Cn2cc([N+](=O)[O-])cn2)o1` are 0.69 (inactive) and -0.21.
On the same counts, the results for `Cc1cccc(Nc2nc3c(S(=O)(=O)c4ccccc4)nnn3c3ccccc23)c1C` are 2.09 (inactive) and 3.12.
On the same counts, the results for `CN(C)c1ccc(Nc2c3c4c(cccc4n(C)c2=O)C(=O)c2ccccc2-3)cc1` are 12.3 (active) and 10.3.

Source of the values: PubChem BioAssay AID817 (Emory University Molecular Libraries Screening Center, 2007).
